Assay results: PubChem BioAssay AID540356 (Broad Institute, 2011)
About 360 (14%) of roughly 2,500 compounds were called active.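 How the source made its calls: active means signal-lowering compounds whose fitted half-maximal concentration AC50 is no higher than ten times their top tested concentration; inconclusive means flat curve with 30 to 70% inhibition, or poor fit; inactive means flat within 30%, signal increase, or AC50 above limit.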 Only a sample is shown.

assay: non-specific inhibitors of H2O2 luminol chemiluminescence – biochemical, luminescence, no ALR or DTT, cherry-pick, artefact control for ALR inhibitor project, dose response (AID 540356); settings: HRP/H2O2 luminol luminescence counterscreen; series mostly up to 10 µM

| SMILES | AC50 |
| --- | --- |
| O=C(Nc1ccc(Cl)c(Cl)c1)Nc1ccccc1C(=O)O | inactive |
| CCc1ccc(CNc2ccc(N3CCN(C(C)=O)CC3)cc2)cc1 | inactive |
| CN(C)Cc1ccccc1Sc1ccc(O)cc1O | inactive |
| COc1cc(/C=N/NC(=O)c2ccc(CSc3nncn3C)cc2)cc(OC)c1O | inactive |
| COc1cc(/C=N/Nc2nc3ccccc3[nH]2)ccc1O | 8830 nM (active) |
| CCN(CC)c1ccc(/C=N/NC(=O)c2cccc(N3CCCC3=O)c2)cc1 | inactive |
| COC(=O)/C=C/S(=O)(=O)c1ccc(NC(C)=O)cc1 | inactive |
| Oc1ccc(NCc2cccs2)cc1 | inactive |
| Oc1cccc(Nc2c3ccccc3nc3ccccc23)c1 | inactive |
| Cc1cccc(N/N=C/c2ccc(O)c(O)c2O)c1 | inactive |
| Cc1cc(C)n2nc(C(=O)N/N=C/c3ccc(O)cc3)nc2n1 | inactive |
| CCCc1ccc(-c2cc(N)n[nH]2)cc1 | inactive |
| CC(=O)N/N=C/c1cc(C)n(-c2ccc(Br)cc2)c1C | inactive |
| Cc1cc(C(=O)NNc2ccc(F)cc2)no1 | inactive |
| O=S(=O)(c1ccc2ccccc2c1)N1CCN=C1SCc1cccnc1 | inactive |
| COC(=O)C1C(C(C)C)N(c2ccccc2)OC1(C)O (centres undefined) | inactive |
| O=C(N/N=C/c1ccncc1)c1cccc(N/N=C/c2ccncc2)c1 | inactive |
| CC(=O)N1CCN(c2ccc(NCc3cccc4ccccc34)cc2)CC1 | inactive |
| Oc1ccccc1-c1n[nH]c(=S)n1Cc1ccco1 | inactive |
| Cc1ccc(NNC(=O)c2ccno2)cc1Cl | 327 nM (active) |

| SMILES | AC50 |
| --- | --- |
| Cn1c(CSCc2ccc(Cl)cc2)n[nH]c1=S | inactive |
| COc1cc(/C=C2\CCCc3c2nc2ccccc2c3C(=O)O)cc(Br)c1O | inactive |
| CC(=O)N1CCN(c2ccc(NCc3ccccc3)cc2)CC1 | 8410 nM (active) |
| COc1ccc(/C=N/Nc2nc3ccccc3[nH]2)cc1OC | inactive |
| COc1ccc(/C=N/NC(=O)c2ccncc2)cc1CN1CCN(c2ccc(F)cc2)CC1 | inactive |
| COc1ccc(O)c(-c2cc(-c3ccccc3[N+](=O)[O-])[nH]n2)c1 | inactive |
| CCN(CCCNC(=O)CN(C)S(=O)(=O)c1cccc2nsnc12)c1cccc(C)c1 | inactive |
| Cc1cccc(N/N=C/c2ccncc2)c1 | 2610 nM (active) |
| Cc1ccc(NCCC(=O)c2cccs2)cc1C | inactive |
| COc1cc(/C=N/Nc2nc3ccccc3[nH]c2=O)ccc1O | inactive |
| Cc1c(Cl)cccc1-n1c(-c2cccnc2)n[nH]c1=S | inactive |
| O=S(=O)(Nc1ccc(N2CCCCC2)cc1)c1cccc2cccnc12 | inactive |
| CCc1cc(C(=O)c2ccc(OC)cc2)c(NC(=O)CC(C)(C)CC(=O)O)s1 | inactive |
| COc1ccc(CNc2nc3ccccc3n2C(C)C)c(O)c1 | inactive |
| Cc1ccc(NNC(=O)c2ccno2)cc1C | 635 nM (active) |
| CCN(CC)c1ccc(NS(=O)(=O)c2ccc(OC)cc2)cc1 | inactive |
| COc1ccc(N2CCN(S(=O)(=O)c3cccc4cccnc34)CC2)cc1 | inactive |
| Cc1nn(-c2ccccc2)c(C)c1-c1cc(C(=O)N/N=C/c2ccc(O)cc2)[nH]n1 | inactive |
| CN(C)c1ccc(CNS(=O)(=O)c2ccc3c(c2)NC(=O)CS3)cc1 | inactive |
